# What was measured:
# Assay in all cases: PBM binding z-score (relative to random genomic background probes); higher = stronger binding; sequences stand for … in GC…GCGATTGACAGCGTAGAATGAAGG
# [1] = tested on: FXR:RXRa (NR concentration 270 nM, RXRa partner concentration 90 nM)
# Procedure, shortened: (§1)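 Ligand-free nuclear receptor dimers were applied to custom Agilent 4×180K protein-binding microarrays whose double-stranded probes carried direct-repeat seeds, single-nucleotide variants, half-site ablations and random human genomic background sequences in 34-nt variable regions. Incubation lasted 1 h. Binding z-scores were computed against the random background probes from regression-normalized fluorescence.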
# [2] = tested on: LXRa:RXRa (NR concentration 270 nM, RXRa partner concentration 90 nM)
# Procedure, shortened: as §1
# [3] = tested on: LXRa homodimer (NR concentration 270 nM)
# Procedure, shortened: as §1
# [4] = tested on: LXRb:RXRa (NR concentration 270 nM, RXRa partner concentration 90 nM)
# Procedure, shortened: as §1
# [5] = tested on: LXRb homodimer (NR concentration 270 nM)
# Procedure, shortened: as §1
# [6] = tested on: PPARa:RXRa (NR concentration 270 nM, RXRa partner concentration 90 nM)
# Procedure, shortened: as §1
# [7] = tested on: PPARg:RXRa (NR concentration 180 nM, RXRa partner concentration 90 nM)
# Procedure, shortened: as §1
# [8] = tested on: PPARg:RXRa 270nM:90nM, anti-RXR (NR concentration 270 nM, RXRa partner concentration 90 nM)
# Procedure, shortened: as §1
# [9] = tested on: PPARg:RXRa 30nM:10nM, anti-RXR (NR concentration 30 nM, RXRa partner concentration 10 nM)
# Procedure, shortened: as §1
# [10] = tested on: PPARg:RXRa 90nM:30nM, anti-RXR (NR concentration 90 nM, RXRa partner concentration 30 nM)
# Procedure, shortened: as §1
# [11] = tested on: PPARg:RXRa DBDmut IVT, anti-RXR (DBD mutation: RXRa K156A/R161A, NR concentration 270 nM, RXRa partner concentration 90 nM)
# Procedure, shortened: as §1
# [12] = tested on: PPARg:RXRa IVT, anti-PPARg (NR concentration 270 nM, RXRa partner concentration 90 nM)
# Procedure, shortened: as §1
# [13] = tested on: PPARg DBDmut:RXRa IVT, anti-PPARg (DBD mutation: PPARg1 K132A/R137A, NR concentration 270 nM, RXRa partner concentration 90 nM)
# Procedure, shortened: as §1
# [14] = tested on: PPARg DBDmut IVT, anti-PPARg (DBD mutation: PPARg1 K132A/R137A, NR concentration 270 nM)
# Procedure, shortened: as §1
# [15] = tested on: PPARg homodimer (NR concentration 180 nM)
# Procedure, shortened: as §1
# [16] = tested on: PXR:RXRa (NR concentration 270 nM, RXRa partner concentration 90 nM)
# Procedure, shortened: as §1
# [17] = tested on: PXR homodimer (NR concentration 270 nM)
# Procedure, shortened: as §1
# [18] = tested on: RARa:RXR (NR concentration 270 nM, RXRa partner concentration 90 nM)
# Procedure, shortened: as §1
# [19] = tested on: RARa homodimer (NR concentration 270 nM)
# Procedure, shortened: as §1
# [20] = tested on: RARb:RXRa (NR concentration 270 nM, RXRa partner concentration 90 nM)
# Procedure, shortened: as §1
sequence,measurement,setting,value
AGAACGAGGGCAATGAGATGATAGCACGGGTGGC,PBM binding z-score,[1],0.277
same,PBM binding z-score,[2],0.121
same,PBM binding z-score,[3],-0.31
same,PBM binding z-score,[4],-0.282
same,PBM binding z-score,[5],-0.486
same,PBM binding z-score,[6],1.02
same,PBM binding z-score,[7],1.58
same,PBM binding z-score,[8],0.593
same,PBM binding z-score,[9],0.201
same,PBM binding z-score,[10],0.528
same,PBM binding z-score,[11],3.28
same,PBM binding z-score,[12],2.47
same,PBM binding z-score,[13],1.03
same,PBM binding z-score,[14],0.417
same,PBM binding z-score,[15],0.45
same,PBM binding z-score,[16],0.149
same,PBM binding z-score,[17],0.0572
same,PBM binding z-score,[18],0.235
same,PBM binding z-score,[19],0.363
same,PBM binding z-score,[20],2.05
TGTCAAAGTTCAAACGTAACGTAAGTATCCACAC,PBM binding z-score,[1],7.01
same,PBM binding z-score,[2],6.81
same,PBM binding z-score,[3],5.78
same,PBM binding z-score,[4],4.82
same,PBM binding z-score,[5],3
same,PBM binding z-score,[6],5.43
same,PBM binding z-score,[7],8.29
same,PBM binding z-score,[8],7.51
same,PBM binding z-score,[9],5.26
same,PBM binding z-score,[10],7.39
same,PBM binding z-score,[11],0.502
same,PBM binding z-score,[12],4.09
same,PBM binding z-score,[13],1.75
same,PBM binding z-score,[14],1.83
same,PBM binding z-score,[15],2.5
same,PBM binding z-score,[16],5.07
same,PBM binding z-score,[17],4.65
same,PBM binding z-score,[18],3.8
same,PBM binding z-score,[19],1.09
same,PBM binding z-score,[20],4.99
CCTAGTTGATCAGGAGGTCACACACCGGATATGA,PBM binding z-score,[1],3.48
same,PBM binding z-score,[2],3.95
same,PBM binding z-score,[3],3.16
same,PBM binding z-score,[4],3.71
same,PBM binding z-score,[5],1
same,PBM binding z-score,[6],4.19
same,PBM binding z-score,[7],2.24
same,PBM binding z-score,[8],2.78
same,PBM binding z-score,[9],1.24
same,PBM binding z-score,[10],1.99
same,PBM binding z-score,[11],0.771
same,PBM binding z-score,[12],2.22
same,PBM binding z-score,[13],0.83
same,PBM binding z-score,[14],0.641
same,PBM binding z-score,[15],4.38
same,PBM binding z-score,[16],4.62
same,PBM binding z-score,[17],1.79
same,PBM binding z-score,[18],5.02
same,PBM binding z-score,[19],2.57
same,PBM binding z-score,[20],3.46
TAGCCTAGGTCATGCGTGCCAGTATAGTGTCGGC,PBM binding z-score,[1],4.03
same,PBM binding z-score,[2],3.31
same,PBM binding z-score,[3],0.471
same,PBM binding z-score,[4],1.75
same,PBM binding z-score,[5],-0.0531
same,PBM binding z-score,[6],3.69
same,PBM binding z-score,[7],2.33
same,PBM binding z-score,[8],2.39
same,PBM binding z-score,[9],0.347
same,PBM binding z-score,[10],1.23
same,PBM binding z-score,[11],1.88
same,PBM binding z-score,[12],3.12
same,PBM binding z-score,[13],0.14
same,PBM binding z-score,[14],0.765
same,PBM binding z-score,[15],1.62
same,PBM binding z-score,[16],1.51
same,PBM binding z-score,[17],-0.776
same,PBM binding z-score,[18],2.65
same,PBM binding z-score,[19],-0.307
same,PBM binding z-score,[20],3.77
CATACAGGGTCAGCTCGGCCAGAGTAGGGACGGC,PBM binding z-score,[1],4.13
same,PBM binding z-score,[2],2.91
same,PBM binding z-score,[3],-0.117
same,PBM binding z-score,[4],2.06
same,PBM binding z-score,[5],0.463
same,PBM binding z-score,[6],3.97
same,PBM binding z-score,[7],2.99
same,PBM binding z-score,[8],2.64
same,PBM binding z-score,[9],0.565
same,PBM binding z-score,[10],1.72
same,PBM binding z-score,[11],0.771
same,PBM binding z-score,[12],2.11
same,PBM binding z-score,[13],1.08
same,PBM binding z-score,[14],0.134
same,PBM binding z-score,[15],0.989
same,PBM binding z-score,[16],2.02
same,PBM binding z-score,[17],0.0599
same,PBM binding z-score,[18],2.97
same,PBM binding z-score,[19],0.394
same,PBM binding z-score,[20],4
AGTCAAAGTTTACTAGGTAACGTAAGATTCAGCT,PBM binding z-score,[1],-0.0676
same,PBM binding z-score,[2],0.666
same,PBM binding z-score,[3],0.138
same,PBM binding z-score,[4],0.287
same,PBM binding z-score,[5],0.0239
same,PBM binding z-score,[6],2.28
same,PBM binding z-score,[7],3.46
same,PBM binding z-score,[8],3.72
same,PBM binding z-score,[9],1.13
same,PBM binding z-score,[10],2.53
same,PBM binding z-score,[11],3.45
same,PBM binding z-score,[12],4.76
same,PBM binding z-score,[13],0.895
same,PBM binding z-score,[14],0.737
same,PBM binding z-score,[15],0.729
same,PBM binding z-score,[16],0.455
same,PBM binding z-score,[17],0.255
same,PBM binding z-score,[18],0.426
same,PBM binding z-score,[19],0.29
same,PBM binding z-score,[20],1.81
AGAACGAGGGCACGCTGAATTGATAGCAGAGTAG,PBM binding z-score,[1],0.635
same,PBM binding z-score,[2],0.375
same,PBM binding z-score,[3],-0.408
same,PBM binding z-score,[4],0.0938
same,PBM binding z-score,[5],-0.694
same,PBM binding z-score,[6],1.92
same,PBM binding z-score,[7],2.24
same,PBM binding z-score,[8],2.02
same,PBM binding z-score,[9],0.73
same,PBM binding z-score,[10],1.04
same,PBM binding z-score,[11],4.42
same,PBM binding z-score,[12],4.08
same,PBM binding z-score,[13],0.656
same,PBM binding z-score,[14],0.0574
same,PBM binding z-score,[15],-0.00941
same,PBM binding z-score,[16],0.266
same,PBM binding z-score,[17],-0.373
same,PBM binding z-score,[18],0.746
same,PBM binding z-score,[19],-0.442
same,PBM binding z-score,[20],2.5

# From the supplement of paper PMC6555819
